DRD3 antagonist: antagonists of human D3 dopamine receptor. max response, negative = inhibition, %. AID 652054. hit rate 2.5% among 360,000. P35462. D3R cells, DiscoveRx beta-arrestin luminescence, antagonist mode; hits give low values; in the data active means max response below about -50%; inconclusive means no clear call, values can overlap the other calls; further: on the % scale 0 is the no-effect control and ±100 the full control effect
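Cells plated overnight at 1500 cells/well, then exposed to library compounds with dopamine controls for 90 minutes at 37 degrees C. DiscoveRx reagent added for 30–60 minutes at room temperature; luminescence read, quantitative HTS format.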
CBFb RUNX1 block: inhibitors of human CBF-beta and RUNX1 interaction. Q01196+Q13951. AlphaScreen CBFb-His/RUNX1-biotin binding, biochemical. Potency, µM (titrated, usually from 59.8 µM), without a hit: at the top dose activity, negative = inhibition, usual class: inhibitors. 230,000 tested, under 10 active; further: % of control where 0% means no effect
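AlphaScreen proximity signal reports loss of binding between His-tagged CBF-beta and biotin-labelled RUNX1, each at 30 nM. Proteins are pre-associated for 20 minutes, compounds added for 15 minutes, then beads for 90 minutes, all at ambient temperature.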
PTHR1 ag: agonists of human PTHR1 parathyroid hormone receptor. HEK293 GP2 PTHR1 cells, GloSensor cAMP luminescence, 1 h. Potency, µM (top dose mostly 115 µM), for the others: top-dose activation, usual class: activators. hit rate 0.075% among 410,000. Q03431; further: potency means the concentration at half of the fitted maximal effect; nearly all actives have a fitted effect of over 55% in size
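HEK-293-derived GP2 cells expressing PTHR1 and a GloSensor cAMP reporter, 3,000/well, plated overnight, given luciferin plus IBMX (each 0.5 mM as added) for 1 h at 37 °C, then compound for 1 h at 37 °C. Luminescence was read after 15 min at room temperature.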
Integrin act MD: activators of alpha7 integrin expression for muscular dystrophy. alpha7betagal myoblasts, beta-gal FDG fluorescence, 48 h. Potency, µM (titrated, usually from 38.3 µM), inactives show at the top dose activation, actives largely listed as activators. hit rate 0.064% among 350,000. AID 624291;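 further: potency means the concentration at half of the fitted maximal effect; 100% = response of the positive control SU9516; nearly all actives have a fitted effect of over 60% in size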
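alpha7betagal+/- myoblasts (passage 13, 250/well) treated 48 h at 37C with compounds at 1:260 dilution of DMSO stock. Lysed, then beta-galactosidase activity read as FDG fluorescence (ex 480/em 540) after 30 min, with pre-read for autofluorescence.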
DRD3 agonist: agonists of human D3 dopamine receptor. hit rate 0.58% among 410,000. max activation, %. P35462. D3R DiscoveRx beta-arrestin cells, luminescence, 90 min; in the data active means max activation above about 30%; further: 0% is about no effect
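Agonist mode: compounds and dopamine controls were applied to plated cells for 90 min at 37 degrees C after an overnight attachment at 1500 cells/well. Luminescent read-out followed 30 - 60 minutes at room temperature with DiscoveRx detection reagent.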
MBNL1 CUG block: blocks human MBNL1 binding to CUG repeat RNA | hit rate 0.036% among 280,000 | Q9NR56 | Potency, µM (doses to about 57.5 µM), for the others: at the top dose activity change, negative = inhibition, usual class: inhibitors | TR-FRET MBNL1-His/biotin-(CUG)12 binding, 665/545 ratio; active means well fitted inhibition curve with a large enough effect in the signal ratio, with a control signal flat, not every such curve was filed as active; inconclusive means small, poorly fitted or top-dose-only effect, or effect the other way, or a change in a side signal; inactive means no such curve, though single readings can be large or run the other way; the % refers to the signal ratio; further: potency means the concentration at half of the fitted maximal effect; on the % scale 0 is the no-effect control and ±100 the full control effect
Target sequence (Q9NR56 whole entry, looked up): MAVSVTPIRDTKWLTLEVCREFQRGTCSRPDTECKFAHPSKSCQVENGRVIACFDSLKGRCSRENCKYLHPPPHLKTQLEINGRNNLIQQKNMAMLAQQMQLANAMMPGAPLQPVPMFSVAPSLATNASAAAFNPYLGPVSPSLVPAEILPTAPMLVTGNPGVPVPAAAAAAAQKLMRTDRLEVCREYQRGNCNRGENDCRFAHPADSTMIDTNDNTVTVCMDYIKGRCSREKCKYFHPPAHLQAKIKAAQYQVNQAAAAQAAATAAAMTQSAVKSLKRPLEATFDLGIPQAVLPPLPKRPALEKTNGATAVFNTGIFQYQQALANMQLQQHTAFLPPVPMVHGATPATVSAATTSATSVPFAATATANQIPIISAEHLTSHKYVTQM
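TR-FRET between His-tagged MBNL1 and biotin-(CUG)12 RNA, detected with Tb anti-His antibody (0.055 ng/ul) and streptavidin-XL665 (5 nM), 60 min at room temperature. Compounds titrated 92 nM to 58 uM; 665/545 nm ratio normalized to buffer and complex controls.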
* = called active by the depositor; i = inactive; ? = inconclusive; / = no result given; [ ] = dose if it differs, or a comment. In the library only some 2.8% were active in any assay of this set; here they are far more common. Unless noted, the call rests on the fitted dose curve; in most records, active means well fitted curve in the direction sought with a large enough effect; inconclusive means small, poorly fitted or top-dose-only effect, or another doubt; inactive means no such curve, though single readings can be large; an effect the other way counts as inactive or inconclusive.

SMILES	DRD3 antagonist	CBFb RUNX1 block	PTHR1 ag	Integrin act MD	DRD3 agonist	MBNL1 CUG block
Cc1ccccc1C(c1ncccc1C)N(C)C(=O)C1CCN(CCOc2ccc(Cl)cc2Cl)CC1 (stereo not drawn)	-21	/	i	/	20	/
COc1ccccc1N1CCN(C(=O)c2cc3c(=O)oc4ccc(C)cc4c3s2)CC1	/	/	-21%	/	-5	/
COc1ccc(NC(=O)CN2C(=O)NC3(CCCc4ccccc43)C2=O)c(OC)c1 (stereo not drawn)	-8	/	i	-12%	6	/
Cc1cc(C)c2c(CN3CCN(C/C=C/c4ccccc4)CC3)cc(=O)oc2c1	-64*	-6%	-13%[57.5 µM]	-44%	-2	6%
O=[N+]([O-])c1ccc(N/N=C/c2sc(N3CCOCC3)nc2-c2ccccc2)c(S(=O)(=O)Nc2ccccc2Cl)c1	-53*	0%	-40%	-42%	-4	17%
CCOCCCNC(=S)NC1CC2CCC(C1)N2Cc1ccccc1 (stereo not drawn)	-62*	1%	-33%	12%	-13	10%
C=CCN(CC=C)C(=O)c1ccc(OC2CCN(S(=O)(=O)N(C)C)CC2)cc1	10	-2%	-18%	5µM*	0	5%
NC(=O)c1nsc(C(=O)N(CC(=O)NC2CCCC2)Cc2ccc3c(c2)OCO3)c1N	-9	6%	1%	0%	3	?
COc1ccc(CN2CCN(S(=O)(=O)c3ccccc3)CC2)c(OC)c1OC	-5	/	-19%	-12%	7	/
COC(=O)N1C(=O)[C@@](c2ccccc2)(C2CCCCC2)N1C(=O)OC	-54*	/	-95%	0%	-14	-4%
Cc1cccc(CS(=O)(=O)c2ncc(Cl)c(C(=O)NCc3ccccc3)n2)c1	-82*	/	-54%	-62%	-3	1%
Oc1ccc(CN2CCC(Cc3ccccc3)CC2)c2cccnc12	-88*	/	1%	-34%	-21	20%
COc1c(Br)cc(Br)cc1/C=N/NC(=O)c1cccnc1	-96*	/	-23%	-10%	-29	21%
CCCCC1=CC2=C(c3ccco3)C(=O)C(C)(OC(=O)c3ccc(OC)cc3)C(=O)C2=CN1Cc1ccc(OC)cc1 (stereo not drawn)	/	-2%[13.1 µM]	/	/	/	?
C=CCC[C@H](CCCCC)OC(=O)/C=C/[C@@H](O)[C@H](O)C[C@@H](O)CC=C	-2	/	-11%	/	-1	/
Cc1ccc(N2C(=O)C(Cl)=C(N3CCN(C)CC3)C2=O)c(C)c1	?	5%	-3%[57.5 µM]	-9%	-11	60%
Nc1nc(NC2CC2)c2ncn([C@@H]3C=C[C@@H](CO)C3)c2n1	/	/	/	/	6	/
CCC(C)c1ccccc1OCCCCN1CCCC1 (stereo not drawn)	-72*	3%	-5%	-64%	-27	-12%
COc1cccc(N2CCN(Cc3ccco3)CC2)c1	-6	/	i	6%	0	10%
C=CCc1cc(OC)ccc1OCCN(C)Cc1ccccc1	-59*	10%	-10%	-14%	-26	-3%
O=C(COC(=O)c1cc(-c2ccccn2)nc2ccccc12)Nc1ncc(C(F)(F)F)cc1Cl	-11	?	-37%	-10%	-9	-13%
O=C(NN=C(c1ccccc1)c1ccccn1)c1ccccc1	-56*	/	i	0%	-14	/
CC(C)(C)c1ccccc1OCCCCCNCCO	-86*	14%	i	-27%[7.66 µM]	-25	9%
COc1ccc(C(NC(=O)C2CCN(CCOc3ccc(Cl)cc3Cl)CC2)c2ccccc2C)cn1 (stereo not drawn)	-77*	/	-53%	/	-11	/
Cc1c(C(=O)OCC(C)C)[nH]c2c1C(=O)CC(c1ccco1)C2 (stereo not drawn)	-53*	?	-6%	0%	-11	1%
SMILES	DRD3 antagonist	CBFb RUNX1 block	PTHR1 ag	Integrin act MD	DRD3 agonist	MBNL1 CUG block
Cc1ccc(S(=O)(=O)c2nc(-c3ccccc3F)oc2N2CCCCC2)cc1	/	/	-26%	/	-9	/
CNCCCC1Sc2ccccc2Oc2ccccc21 (stereo not drawn)	-74*	8%	i	-57%	2	?
Cc1c(-c2csc(N)n2)cnn1C	4	14%	i	35%	42*	/
Cc1nnc(Nc2ccc3c(c2)OCO3)c2ccccc12	-63*	1%	-11%[57.5 µM]	-11%	-8	0%
Oc1c(Cl)cc(Cl)cc1/C=C/c1ccc2cccc(O)c2n1	1	-5%	-20%	-78%	32*	4%
CN1C[C@H](C(=O)NC2(C)OC3(O)[C@@H]4CCCN4C(=O)[C@H](Cc4ccccc4)N3C2=O)CC2c3cccc4[nH]cc(c34)C[C@H]21 (stereo partly drawn)	-57*	/	-28%	/	-57	/
O=C(CN1CCCC1)Nc1ccc2c(c1)CCC2	-23	-2%	-20%	-4%	-10	-4%
COc1ccc(N(C(=O)c2snc(C(N)=O)c2N)C(C(=O)NC2CCCC2)c2ccco2)cc1 (stereo not drawn)	3	/	-18%	8%	4	16%
O=C1C2CCCCN2C(=O)N1CCN1CCN(c2cccc(Cl)c2)CC1 (stereo not drawn)	-22	/	-14%	4%	-12	/
OC(CN1CCN(c2ccc(F)cc2)CC1)c1ccc(Cl)cc1 (stereo not drawn)	?	/	-11%	-17%	-5	-1%
CN(CCNC(=O)c1ccc(CS(=O)(=O)c2ccc(Br)cc2)o1)CCc1ccccc1	-55*	/	i	-23%	-14	-7%
COc1cc(OC)c(C(=O)OCC(=O)NCCc2ccccc2)cc1OC	-9	4%	i	6%	0	-6%
CO[C@@H]1COC(=O)CCC[C@@H](C)[C@H](OC)COC(=O)CCC[C@H]1C	/	12%[13.1 µM]	/	/	/	/
O=C(NC1CCN(Cc2ccccc2)CC1)c1cccc(S(=O)(=O)Nc2ccc(SC(F)F)cc2)c1	-101*	/	-84%	-17%	-26	/
O=C(OCc1ccc(F)cc1)c1ccc2c(c1)-c1ccccc1C2=O	-11	-7%	-8%[57.5 µM]	-10%	3	-2%
COC(=O)C/C=C\[C@@H](C)[C@@H](/C=N\OC[C@@H](O)[C@H]1O[C@H]2OC(C)(C)O[C@H]2[C@@H]1O)OC	/	6%[13.1 µM]	/	/	/	/
O=C(c1ccco1)N(Cc1ccc(Cl)cc1)C1CCS(=O)(=O)C1 (stereo not drawn)	-4	/	-6%	0%	38*	2%
CN(c1cccc(F)c1)c1cc2c(c3c1ccn3C)C1CCC2O1 (stereo not drawn)	-12	/	i	/	-10	/
O=C(N/N=C/c1ccncc1)c1sc2ccccc2c1Cl	-4	/	-62%	5%	-2	?
COc1ccccc1/C=C/CN1CCOCC1	-25	1%	-14%	2%	-23	-6%
O=C(CCc1ccc(O)c(O)c1)NNC(=S)NCCc1ccccc1	-13	-3%	i	18%	59*	/
Cc1ccc(C)c(CN2C(=O)c3ccccc3Sc3ccc(C(=O)NC4CCCC4)cc32)c1	/	/	?	/	10	/

High-throughput results from PubChem.
